This is part of a sample that, as a whole, favours compounds with a hit. Of some 83,000 tested, about 20% had one in any assay.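 For each line, cells grew in 96-well plates with the test compound present at a single concentration for 48 hours.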 Calls of active or inactive are those of the source. The calls were made as follows: active = growth percent below 10; inactive = the rest.
Assays:
Assay in all cases: NCI-60 one-dose screen, 48 h (100 = growth as untreated, 0 = no growth, -100 = all killed)
Settings in all cases: 10 µM
EKVX NSCLC = system: EKVX NSCLC
SN12C renal = system: SN12C renal
TK-10 renal = system: TK-10 renal
ACHN renal = system: ACHN renal
CAKI-1 renal = system: CAKI-1 renal
A498 renal = system: A498 renal
MOLT-4 leukemia = system: MOLT-4 leukemia
SR leukemia = system: SR leukemia
CCRF-CEM leukemia = system: CCRF-CEM leukemia
UO-31 renal = system: UO-31 renal

Measured: growth

C/C(=N\Nc1nc2ccccc2s1)c1ccncn1
inactive: EKVX NSCLC 22.7% | SN12C renal 46.7% | TK-10 renal 50.6% | ACHN renal 12.6% | CAKI-1 renal 29.9% | A498 renal 63.3% | SR leukemia 17.8%
active: MOLT-4 leukemia 2.87%

Nc1nc(N=Nc2ccc(O)cc2)cc(=O)[nH]1
inactive: EKVX NSCLC 91.4% | SN12C renal 101% | TK-10 renal 120% | ACHN renal 105% | CAKI-1 renal 91.4% | CCRF-CEM leukemia 97.5% | MOLT-4 leukemia 104% | SR leukemia 94.3%

COc1cc(OC)cc(-c2cncn2-c2ccc(-c3nc4cc(OC)cc(OC)c4s3)cc2)c1
inactive: EKVX NSCLC 51.3% | SN12C renal 80.4% | UO-31 renal 49.5% | ACHN renal 67.4% | CAKI-1 renal 29% | CCRF-CEM leukemia 21.6% | MOLT-4 leukemia 44.3% | SR leukemia 35.5%

COc1cc(C(=C2O[C@@H]([C@H]3COC(C)(C)O3)[C@H]3OC(C)(C)O[C@@H]23)c2cc(OC)c(OC)c(OC)c2)cc(OC)c1OC
inactive: EKVX NSCLC 98.5% | SN12C renal 92.9% | UO-31 renal 95.8% | ACHN renal 99.8% | CAKI-1 renal 107% | CCRF-CEM leukemia 103% | MOLT-4 leukemia 99.8% | SR leukemia 90.6%

COc1ccc(C2CC(c3ccc(N(C)C)cc3)=NN2c2ccc(S(N)(=O)=O)cc2)cc1 (stereo not drawn)
inactive: EKVX NSCLC 28.4% | SN12C renal 49.4% | UO-31 renal 32% | ACHN renal 35.2% | CAKI-1 renal 48.2%

Oc1[nH]c2cc(Cl)ccc2c1/C=c1/ccc2c(c1)N=C(c1cc(F)cc(F)c1)N=2
active: A498 renal 0.502% | CCRF-CEM leukemia 9.33% | MOLT-4 leukemia 8.56%
inactive: EKVX NSCLC 57.2% | SN12C renal 64% | TK-10 renal 58.8% | ACHN renal 46.3% | CAKI-1 renal 17.1% | SR leukemia 11.4%

O=C1ON=[N+](c2ccc(Cc3ccc([N+]4=NOC(=O)C4CN4CCOCC4)cc3)cc2)C1CN1CCOCC1 (stereo not drawn)
inactive: EKVX NSCLC 69.9% | SN12C renal 80.3% | UO-31 renal 44.3% | TK-10 renal 74.5% | CAKI-1 renal 49.3% | A498 renal 53.7% | CCRF-CEM leukemia 63.9% | MOLT-4 leukemia 68.4% | SR leukemia 23%

COc1ccc(Cl)cc1C(=O)Nc1nc2ccc(Cl)cc2s1
inactive: EKVX NSCLC 76.2% | SN12C renal 91.7% | TK-10 renal 127% | ACHN renal 85.9% | CAKI-1 renal 84.4% | CCRF-CEM leukemia 86.4% | MOLT-4 leukemia 95.6% | SR leukemia 87.7%

COc1cc2c(cc1OC)N(CCO)C1=C(C(=O)OC1)C2c1ccc(Cl)c(Cl)c1 (stereo not drawn)
inactive: EKVX NSCLC 87% | SN12C renal 108% | UO-31 renal 82.3% | ACHN renal 107% | CAKI-1 renal 107% | A498 renal 89.3% | CCRF-CEM leukemia 92.6% | MOLT-4 leukemia 73.7% | SR leukemia 86%

CCN(CC)CCCC(C)Nc1ccc2ccc(Cl)cc2n1 (stereo not drawn)
inactive: EKVX NSCLC 103% | SN12C renal 88.8% | UO-31 renal 85.8% | ACHN renal 98.5% | CAKI-1 renal 104% | A498 renal 92.3% | CCRF-CEM leukemia 102% | MOLT-4 leukemia 96.5% | SR leukemia 96.4%

Cc1cc(C)c(CCc2cc(C)c(C)cc2C)cc1C
inactive: EKVX NSCLC 102% | SN12C renal 107% | TK-10 renal 117% | ACHN renal 112% | CAKI-1 renal 94.1% | A498 renal 98.7% | CCRF-CEM leukemia 93% | MOLT-4 leukemia 90.5% | SR leukemia 90.4%

CCC1(C(C)C)NC(=O)NC1=O (stereo not drawn)
inactive: EKVX NSCLC 99.4% | SN12C renal 88.1% | UO-31 renal 82.1% | ACHN renal 99.9% | CAKI-1 renal 104% | CCRF-CEM leukemia 92.4% | MOLT-4 leukemia 101% | SR leukemia 90.2%

CCN(CCCCCCCCCCN1CC(=O)N(CCCCCCCCCCN(CC)Cc2ccccc2OC)CC1=O)Cc1ccccc1OC
inactive: TK-10 renal 10.1%
active: EKVX NSCLC -0.258% | SN12C renal 9.4% | ACHN renal 3.48% | CAKI-1 renal -12.8% | CCRF-CEM leukemia -25.5% | MOLT-4 leukemia -32.7% | SR leukemia -61.3%

CC1(C)OC2=C(CC1Br)C(=O)C(=O)c1ccccc12 (stereo not drawn)
inactive: A498 renal 101% | SR leukemia 15.9%
active: EKVX NSCLC -40.1% | SN12C renal -75.4% | TK-10 renal -22.6% | ACHN renal -91.7% | CAKI-1 renal -62.2% | MOLT-4 leukemia -25.6%

CCN1CCN(c2nc3ccccc3c3c(=O)c4ccccc4sc23)CC1
inactive: EKVX NSCLC 59.1% | SN12C renal 41.6% | UO-31 renal 29.8% | ACHN renal 22.8% | A498 renal 37% | CCRF-CEM leukemia 29.2%
active: MOLT-4 leukemia 2.07% | SR leukemia -11.8%

CCN(CC)CCOc1nc2cc(OC)c(OC)cc2c2c1-c1ccc(OC)cc1C2=O
inactive: EKVX NSCLC 98.6% | SN12C renal 80.7% | UO-31 renal 47.7% | ACHN renal 56% | CAKI-1 renal 35.7% | A498 renal 96.6% | CCRF-CEM leukemia 22.4%
active: MOLT-4 leukemia 9.28% | SR leukemia -29.6%

CCN(CCCCCCN1CC(=O)N(CCCCCCN(CC)Cc2ccccc2OC)CC1=O)Cc1ccccc1OC
inactive: EKVX NSCLC 72.9% | SN12C renal 93.9% | UO-31 renal 91.9% | ACHN renal 110% | CAKI-1 renal 90.3% | MOLT-4 leukemia 42.7% | SR leukemia 39.3%

O=C(Nc1ccncc1)C(=O)c1cn(S(=O)(=O)c2cccc3ccccc23)c2ccccc12
inactive: EKVX NSCLC 46.9% | SN12C renal 92% | UO-31 renal 58.5% | ACHN renal 87.2% | CAKI-1 renal 60.4% | A498 renal 80% | CCRF-CEM leukemia 59.5% | MOLT-4 leukemia 69% | SR leukemia 21.2%

CCCCCCN(CCCCCC)CC(O)c1ccc2c3c(cccc13)CC2 (stereo not drawn)
inactive: EKVX NSCLC 71.5% | SN12C renal 61.4% | UO-31 renal 32% | ACHN renal 53.8% | CAKI-1 renal 59.6% | A498 renal 24.5% | MOLT-4 leukemia 53.3% | SR leukemia 21.7%

c1ccc([C@H]2CN3CCSC3=N2)cc1
inactive: EKVX NSCLC 98.3% | SN12C renal 109% | UO-31 renal 88.2% | ACHN renal 107% | CAKI-1 renal 93.6% | A498 renal 85% | CCRF-CEM leukemia 99.1% | MOLT-4 leukemia 98.5% | SR leukemia 103%

O=C(CCCCCCC(=O)Nc1cccnc1)NO
active: CCRF-CEM leukemia 2%
inactive: EKVX NSCLC 96.7% | SN12C renal 71.2% | TK-10 renal 41% | ACHN renal 65.7% | CAKI-1 renal 46.6% | A498 renal 42.9% | MOLT-4 leukemia 16.9% | SR leukemia 28.6%

CCCC1(CC(=O)O)OCCc2c1[nH]c1ccccc21 (stereo not drawn)
inactive: EKVX NSCLC 120% | SN12C renal 98% | TK-10 renal 113% | ACHN renal 111% | CAKI-1 renal 91% | A498 renal 106% | CCRF-CEM leukemia 94.1% | MOLT-4 leukemia 87.3% | SR leukemia 84%

COc1cc2c(cc1OCCCCCCN1CCN(CC(=O)Nc3ccc(Cl)cc3C(=O)c3ccccc3Cl)CC1)N=CC1CCCN1C2=O (stereo not drawn)
active: EKVX NSCLC -93.2% | SN12C renal -90.2% | TK-10 renal -98.8% | ACHN renal -100% | CAKI-1 renal -98.8% | CCRF-CEM leukemia -66.3% | MOLT-4 leukemia -64% | SR leukemia -70.2%

O=C1C(=O)c2ccccc2C(O)=C1CCCc1ccc(C2CCCCCC2)cc1
active: CAKI-1 renal -34.2%
inactive: EKVX NSCLC 24.9% | SN12C renal 53.4% | UO-31 renal 24.2% | ACHN renal 38.6% | CCRF-CEM leukemia 34.7% | MOLT-4 leukemia 49.2% | SR leukemia 38%

COc1cccc(-c2cc(-c3cccc(NS(C)(=O)=O)c3)nc(N)c2C#N)c1O
active: CAKI-1 renal -11.9%
inactive: EKVX NSCLC 32.6% | SN12C renal 50.7% | UO-31 renal 15.3% | ACHN renal 43.3% | CCRF-CEM leukemia 12.3% | MOLT-4 leukemia 35% | SR leukemia 24.6%

COc1cc2c(cc1OCCCN1CCN(c3ncnc4ccccc34)CC1)N=CC1CCCN1C2=O (stereo not drawn)
active: EKVX NSCLC -38.6% | SN12C renal 3.4% | TK-10 renal -7.43% | ACHN renal 2.77% | CAKI-1 renal -12.1% | CCRF-CEM leukemia -45.8% | MOLT-4 leukemia -44.3% | SR leukemia -43.4%

COc1cc2nc(Nc3cccc(NC(C)=O)c3)nc(N)c2cc1OC
inactive: EKVX NSCLC 133% | SN12C renal 95.5% | UO-31 renal 78.4% | ACHN renal 102% | CAKI-1 renal 127% | A498 renal 95% | SR leukemia 107%
active: MOLT-4 leukemia -89.5%

NC(=O)c1ccc(-c2cccc3c(=O)nc(N4CCOCC4)oc23)cc1
inactive: EKVX NSCLC 97.3% | SN12C renal 104% | UO-31 renal 89.2% | ACHN renal 100% | A498 renal 98.2% | CCRF-CEM leukemia 98.6% | MOLT-4 leukemia 103% | SR leukemia 92%

COc1ccc2c(c1)N(CCO)C1=C(C(=O)OC1)C2c1cc(OC)c(OC)c(OC)c1 (stereo not drawn)
active: CAKI-1 renal 6.97% | A498 renal -12.2%
inactive: EKVX NSCLC 40.3% | SN12C renal 26% | TK-10 renal 66% | ACHN renal 32.8% | CCRF-CEM leukemia 11.6% | MOLT-4 leukemia 19.3% | SR leukemia 23.5%

Nc1ncn([C@@H]2O[C@H](CO)[C@@H](O)[C@H]2O)c(=O)n1
active: SR leukemia 7.12%
inactive: EKVX NSCLC 107% | SN12C renal 14.8% | UO-31 renal 15% | ACHN renal 11.8% | CAKI-1 renal 22.3% | A498 renal 28.5% | MOLT-4 leukemia 33.6%

O=C(/C=C/c1cc2ccccc2[nH]c1=O)c1ccc2c(c1)OCO2
inactive: EKVX NSCLC 95.9% | SN12C renal 93.5% | UO-31 renal 63.7% | ACHN renal 103% | CAKI-1 renal 118% | A498 renal 97.6% | MOLT-4 leukemia 66% | SR leukemia 52.5%

O=C1OCC2=C1C(c1cccc(Cl)c1)c1cc3c(cc1N2CCO)OCO3 (stereo not drawn)
inactive: EKVX NSCLC 56.6% | SN12C renal 42.9% | TK-10 renal 58.2% | ACHN renal 46.3% | CAKI-1 renal 39.6% | MOLT-4 leukemia 26.4% | SR leukemia 32.5%
active: A498 renal -7.88%

— PubChem BioAssay (NCI)
